Data: PubChem BioAssay (Tox21)
Records with an inconclusive call do not appear. Where a call stands in place of a potency, no number is given. Activity calls are given as the source filed them. Calls come from the whole dose curve; as a rule, active = well fitted inhibition curve with a large enough effect in the repeat runs; inconclusive = weak or mixed curves; inactive = no such curve, though single readings can be large or run the other way.

Target: Aromatase (Homo sapiens) (UniProt P11511)
Assay: qHTS assay to identify aromatase inhibitors (AID 743083); note: nearly all actives have a fitted effect of over 55% in size
Settings: MCF-7 aro ERE, testosterone-driven ERE luciferase, 24 h; series mostly up to 70.3 µM
Potency is the fitted concentration of half-maximal effect.

Aromatase (Homo sapiens), sequence (P11511 whole entry, looked up): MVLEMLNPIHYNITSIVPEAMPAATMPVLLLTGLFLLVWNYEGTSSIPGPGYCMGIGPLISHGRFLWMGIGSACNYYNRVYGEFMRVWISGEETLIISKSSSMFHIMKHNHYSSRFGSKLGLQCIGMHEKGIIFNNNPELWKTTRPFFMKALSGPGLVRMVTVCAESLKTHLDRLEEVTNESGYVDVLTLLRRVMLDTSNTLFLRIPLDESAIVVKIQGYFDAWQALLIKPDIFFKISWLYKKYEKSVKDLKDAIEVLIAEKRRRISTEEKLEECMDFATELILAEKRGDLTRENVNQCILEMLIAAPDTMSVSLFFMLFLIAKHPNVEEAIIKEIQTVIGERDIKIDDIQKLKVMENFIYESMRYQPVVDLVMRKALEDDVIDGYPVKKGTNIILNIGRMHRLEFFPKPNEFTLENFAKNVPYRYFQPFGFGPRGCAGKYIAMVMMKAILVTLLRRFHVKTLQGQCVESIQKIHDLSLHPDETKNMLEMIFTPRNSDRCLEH

Row | Compound | Potency
1 | CCCCN1C(=O)[C@@H]([C@H](O)C2CCCCC2)NC(=O)C12CCN(Cc1ccc(Oc3ccc(C(=O)O)cc3)cc1)CC2 | inactive
2 | C[C@@H]1C[C@H]2[C@@H]3CCC4=CC(=O)C=C[C@]4(C)[C@@]3(Cl)[C@@H](O)C[C@]2(C)[C@@]1(OC(=O)c1ccco1)C(=O)CCl | inactive
3 | Nc1c(Cl)cc(Cl)cc1Cl | inactive
4 | Nc1ccc2cc(S(=O)(=O)O)cc(O)c2c1N=Nc1ccccc1C(F)(F)F | inactive
5 | CCOc1nc2cccc(C(=O)OC(C)OC(=O)OC3CCCCC3)c2n1Cc1ccc(-c2ccccc2-c2nn[nH]n2)cc1 (stereo unspecified) | 48.5 µM (active)
6 | O=C(N/N=C/c1ccccc1O)c1ccncc1 | 5.96 µM (active)
7 | CCOC(=O)/C=C(C)/C=C/C=C(C)/C=C/c1c(C)cc(OC)c(C)c1C | inactive
8 | Fc1ccc(C(c2ccc(F)cc2)N2CCN(C/C=C/c3ccccc3)CC2)cc1 | inactive
9 | CCC(Cl)C(Cl)C(Cl)CC(Cl)C(Cl)C(C)Cl (stereo unspecified) | inactive
10 | Cc1onc(-c2ccccc2Cl)c1C(=O)N[C@@H]1C(=O)N2[C@@H]1SC(C)(C)[C@@H]2C(=O)O | inactive
11 | CSc1ccc(C(=O)c2[nH]c(=O)[nH]c2C)cc1 | inactive
12 | Cc1cc(N)c(S(=O)(=O)O)cc1Cl | inactive
13 | OCCCCCCCCCCCCBr | inactive
14 | CN(C)c1ccc(SC#N)cc1 | inactive
15 | O=C(OCC(COC(=O)c1ccccc1)(COC(=O)c1ccccc1)COC(=O)c1ccccc1)c1ccccc1 | inactive
16 | CNc1ccc(O)cc1 | 15.3 µM (active)
